Compound activity as filed in PubChem BioAssay.
Pf growth 96h: inhibits malaria parasite growth, 96 h; AID 504834; P. falciparum luciferase reporter growth, 96 h; Potency, µM (doses to about 28.7 µM), most hits filed as inhibitors; 320,000 compounds, 6.9% hits
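Two parasite generations (96 h, 37 C, 5% CO2) of compound exposure in infected erythrocytes (0.05% parasitemia, 2% hematocrit). Luciferase-reporter P. falciparum; decreased luminescence indicates inhibited growth, aimed at apicoplast-acting delayed death.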
CHX counter: affects cycloheximide protein synthesis inhibition readout, counter-screen; cell reporter, cycloheximide protein synthesis inhibition counterscreen; max response, %; 300,000 compounds, 12% hits; in the data active = max response mostly above about 13%, no sharp cut-off; inactive = mostly below about 14%; also: read at 38.3 µM for the half of the compounds with a filed dose
FBPA Giardia inh: inhibitors of Giardia lamblia fructose-1,6-bisphosphate aldolase | Potency, µM (series often up to 59.6 µM), hits mostly inhibitors | purified Giardia FBPA | A8B2U2 | 290,000 compounds, 0.71% hits; also: nearly all actives have a fitted effect of over 55% in size
Target sequence (A8B2U2 whole entry, looked up): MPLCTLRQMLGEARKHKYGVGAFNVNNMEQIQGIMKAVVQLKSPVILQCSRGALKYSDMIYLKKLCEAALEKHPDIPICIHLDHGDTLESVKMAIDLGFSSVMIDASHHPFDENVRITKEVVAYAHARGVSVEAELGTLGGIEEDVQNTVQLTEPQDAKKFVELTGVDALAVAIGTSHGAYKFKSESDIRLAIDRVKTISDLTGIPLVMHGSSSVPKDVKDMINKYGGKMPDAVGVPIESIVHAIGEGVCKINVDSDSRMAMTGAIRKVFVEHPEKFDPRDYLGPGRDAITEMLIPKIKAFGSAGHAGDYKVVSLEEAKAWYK
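Giardia FBPA (40 nM reagent) was preincubated 10 min at RT with compound (up to 57.5 uM final), then substrate plus GAPDH/TPI/NAD/arsenate coupling system with diaphorase/resazurin was added; resorufin fluorescence (525/598 nm) was read after 20 min.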
Shiga toxin inh: Shiga toxin inhibition. Vero cells, Shiga toxin protein synthesis inhibition reporter. inhibition, % at 38.7 µM. 290,000 compounds, 9.2% hits. AID 2315; in the data active = inhibition mostly above about 28%, no sharp cut-off; inactive = mostly below about 43%
NS1 inh: inhibitors of influenza NS1 protein function. AID 2326. Potency, µM (highest dose often 46.1 µM). 270,000 compounds, 0.4% hits; calls by dose curve; also: actives are rising curves; nearly all actives have a fitted effect of over 50% in size
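Compounds were scored for reversing the slow growth caused by influenza A NS1 in S. cerevisiae, measured by optical density at 600 nm. Assay medium contained 2% galactose at pH 6.0; NS1-free yeast of the same strain were the positive control.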
Pf growth 48h: P. falciparum growth inhibition at 48 hours (one generation); P. falciparum luciferase growth in erythrocytes, 48 h; Potency, µM (top dose mostly 28.7 µM), actives largely listed as inhibitors; 310,000 compounds, 5.9% hits; AID 504832
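Growth was read as firefly luciferase luminescence after a 48 h, 37 C, 5% CO2 exposure of compounds to reporter-bearing P. falciparum cultures (0.1% parasitemia, 2% hematocrit final) in Albumax-supplemented RPMI 1640.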
A number is an active result. Rows were chosen to be rich in hits. Some 21% of all compounds tested hit in one or more screens of this group. Unless noted, calls follow the shape of the dose curve; as a rule, active = well fitted curve in the direction sought with a large enough effect; inconclusive = small, poorly fitted or top-dose-only effect, or another doubt; inactive = no such curve, though single readings can be large; an effect the other way counts as inactive or inconclusive.

Cc1cc(C(=O)Nc2cc(C)n(Cc3ccc(Cl)cc3)n2)no1 was read as Pf growth 96h inconclusive, CHX counter inactive, FBPA Giardia inh inactive, Shiga toxin inh inactive, NS1 inh inactive and Pf growth 48h 0.928µM.
`Cc1cc2ncn(CCOc3ccccc3C#N)c2cc1C` gave Pf growth 96h 13µM, CHX counter inactive, FBPA Giardia inh inactive, Shiga toxin inh inactive, NS1 inh inactive and Pf growth 48h inconclusive.
For Cc1cc(C(=O)CSC(=S)SC(C)(C)C)ccc1Cl the results were NS1 inh inactive.
Screening COc1ccc(C(=O)NC(C)c2cnn(-c3ccccn3)c2C)o1 (stereo unspecified) returned Pf growth 96h inconclusive, CHX counter inactive, FBPA Giardia inh inactive, Shiga toxin inh inactive, NS1 inh inactive and Pf growth 48h inactive.
Cc1occc1C(=O)Nc1cc(C(C)(C)C)on1 was read as CHX counter 29.3, FBPA Giardia inh inactive, Shiga toxin inh 70.0, NS1 inh inactive and Pf growth 48h inactive.
For O=C(C(NS(=O)(=O)c1cccs1)c1ccccc1)N1CCN(c2ccccc2)CC1 (stereo unspecified) the results were Pf growth 96h 12µM, CHX counter inactive, FBPA Giardia inh inactive, Shiga toxin inh inactive, NS1 inh inconclusive and Pf growth 48h inconclusive.
`Cc1ccnc2nc(C(=O)NC3=NCCS3)nn12` gave Pf growth 96h inconclusive, CHX counter inactive, FBPA Giardia inh inactive, Shiga toxin inh inactive, NS1 inh inactive and Pf growth 48h inactive.
For O=C(O)CN(c1ccc(F)cc1)S(=O)(=O)c1ccc2c(c1)OCCO2 the results were Pf growth 96h inactive, CHX counter inactive, FBPA Giardia inh inactive, Shiga toxin inh inactive, NS1 inh inactive and Pf growth 48h inactive.
`O=C(CSc1nnnn1-c1ccc(F)cc1)NCc1cccs1` gave Pf growth 96h inconclusive, CHX counter inactive, FBPA Giardia inh inactive, Shiga toxin inh inactive, NS1 inh inactive and Pf growth 48h inactive.
COC(=O)c1ccccc1NC(=O)CSc1nnc(CNS(=O)(=O)c2ccc(C)cc2)n1C was read as CHX counter inactive, FBPA Giardia inh inactive, Shiga toxin inh inactive, NS1 inh inactive and Pf growth 48h inactive.
`Cc1cccc(-c2noc(-c3c(C)noc3C)n2)c1` gave Pf growth 96h inactive, CHX counter inactive, FBPA Giardia inh inactive, Shiga toxin inh inactive, NS1 inh inactive and Pf growth 48h inactive.
For CCn1ncc(/C=C/C(=O)c2ccccc2)c1C the results were Pf growth 96h inactive, CHX counter 45, FBPA Giardia inh inactive, Shiga toxin inh active, NS1 inh inactive and Pf growth 48h inactive.
CCOc1ccc(/C=N/N2C(C)CCCC2C)cc1 (stereo unspecified) was read as Pf growth 96h inactive, CHX counter 37, FBPA Giardia inh inactive, Shiga toxin inh inactive, NS1 inh inactive and Pf growth 48h inactive.
`Cc1ccc(Sc2ncccc2NC(=O)c2ccccc2Cl)cc1` gave Pf growth 96h inactive, CHX counter inactive, FBPA Giardia inh inactive, Shiga toxin inh inactive, NS1 inh inactive and Pf growth 48h inactive.
Screening Cn1c(N)c(C(=O)Nc2ccc3ccccc3c2)sc1=S returned Pf growth 96h inactive, CHX counter 43, FBPA Giardia inh inactive, Shiga toxin inh 57, NS1 inh inactive and Pf growth 48h inactive.
For COCCn1c(CN2CCN(c3ccc(F)cc3)CC2)nc2c1c(=O)n(C)c(=O)n2C the results were Pf growth 96h inactive, CHX counter inactive, FBPA Giardia inh inactive, Shiga toxin inh inactive, NS1 inh inactive and Pf growth 48h inactive.
Screening Cc1onc(-c2c(F)cccc2Cl)c1C(=O)N[C@H]1C(=O)N2[C@H]1SC(C)(C)[C@H]2C(=O)O returned FBPA Giardia inh inactive.
Screening O=C1N(Cc2cccc(Cl)c2)C[C@@H]2C[C@@H](c3ccsc3)N3CCC[C@@]123 returned Pf growth 96h inactive, CHX counter inactive, FBPA Giardia inh inactive, Shiga toxin inh inactive, NS1 inh inactive and Pf growth 48h 8.3µM.
Screening Cc1cccc(NC(=O)c2cc(Cl)nc3ccccc23)n1 returned Pf growth 96h inconclusive, CHX counter inactive, FBPA Giardia inh inactive, Shiga toxin inh inactive, NS1 inh inactive and Pf growth 48h inconclusive.
`COC(=O)c1cc(NC(=O)c2cc(-c3ccc(OC)cc3)oc2C(F)(F)F)ccc1N1CCOCC1` gave Pf growth 96h 9.3µM, CHX counter inactive, FBPA Giardia inh inactive, Shiga toxin inh inactive, NS1 inh inactive and Pf growth 48h 8.3µM.
`CS(=O)(=O)NCc1ccc(C(=O)NCCOc2ccccc2)cc1` gave Pf growth 96h inactive, CHX counter 50, FBPA Giardia inh inactive, Shiga toxin inh 63, NS1 inh inactive and Pf growth 48h inactive.
Screening O=[N+]([O-])c1ccc(N=NNc2ccccc2)cc1 returned Pf growth 96h inactive, CHX counter 64, FBPA Giardia inh inactive, Shiga toxin inh 185 and Pf growth 48h inactive.
For COc1ccccc1OCC(=O)N/N=C1\CCCCc2ccccc21 the results were Pf growth 96h inconclusive, CHX counter 16.7, FBPA Giardia inh inactive, Shiga toxin inh inactive, NS1 inh inactive and Pf growth 48h inconclusive.
Screening CCCCNc1nc2ccccc2[nH]1 returned CHX counter 22, FBPA Giardia inh inactive, Shiga toxin inh inactive, NS1 inh inactive and Pf growth 48h inconclusive.
`CC(=O)Nc1cccc(OCCCNC(=O)c2cccc3ccccc23)c1` gave Pf growth 96h inconclusive, CHX counter inactive, FBPA Giardia inh inactive, Shiga toxin inh inactive, NS1 inh inactive and Pf growth 48h inactive.
Screening O=C(Cn1nnc2ccccc21)N/N=C\C=C\c1ccccc1 returned Pf growth 96h inactive, CHX counter inactive, Shiga toxin inh inactive, NS1 inh inactive and Pf growth 48h inactive.
Screening CC(C)C(=O)Nc1ccc(NC(=O)c2ccc([N+](=O)[O-])cc2Cl)cc1 returned Pf growth 96h inactive, CHX counter inactive, FBPA Giardia inh inactive, Shiga toxin inh inactive, NS1 inh inactive and Pf growth 48h inactive.
CCOC(=O)C1(Cc2cccc(OC)c2)CCCN(C(=O)c2cc(C)on2)C1 (stereo unspecified) was read as Pf growth 96h 6.6µM, CHX counter 37, Shiga toxin inh 92, NS1 inh inactive and Pf growth 48h inactive.
`Cn1ccnc1C(OC(=O)c1ccccc1)C(F)(F)F` (stereo unspecified) gave Pf growth 96h inactive, CHX counter inactive, FBPA Giardia inh inactive, Shiga toxin inh inactive, NS1 inh inactive and Pf growth 48h inactive.
O=C(CC12CC3CC(C1)CC(CC(=O)NC1=NCCS1)(C3)C2)NC1=NCCS1 was read as CHX counter inactive, FBPA Giardia inh inactive, Shiga toxin inh inactive, NS1 inh inactive and Pf growth 48h 9.3µM.
Cc1ccc(NC(=O)CSc2nc3nc(C)cc(C)c3c(=O)[nH]2)cc1 was read as Pf growth 96h 2.33µM, CHX counter inactive, FBPA Giardia inh inactive, Shiga toxin inh inactive, NS1 inh inactive and Pf growth 48h inactive.
For O=C(NCCc1c[nH]c2ccccc12)c1cncc(Br)c1 the results were Pf growth 96h inconclusive, CHX counter inactive, FBPA Giardia inh inactive, Shiga toxin inh inactive and Pf growth 48h inactive.
`O=C(NCc1nnc(SCC(=O)N2CCOCC2)o1)c1c(F)cccc1F` gave Pf growth 96h inactive, CHX counter inactive, FBPA Giardia inh inactive, Shiga toxin inh inactive, NS1 inh inactive and Pf growth 48h inactive.
